aSyn 5UTR act = Activators via SNCA 5'UTR binding, MLPCN; 7.1% of 300,000 active; alpha-synuclein 5'UTR reporter, activators screen; AID 1814, 2009; activity score, % (tested at 7.5 µM), hits read low; in the data active means activity score below about -60%
* marks the source's active call; other numbers are inactive results. These entries were drawn from the full list.

SMILES	aSyn 5UTR act
Cc1ccc(N=Nc2c(N)n(-c3ccccc3)[nH]c2=O)cc1	-153.9*
CCCc1ccc2oc(C(=O)N3CCC(O)CC3)c(C)c2c1	-89.2*
N/C(=N\OC(=O)/C=C/c1ccccc1Cl)c1ccncc1	-126.1*
CC(C)CC(=O)NC(=S)NNC(=O)c1ccc(NC(=O)C2CCCCC2)cc1	74.7
O=C1/C(=C/c2cccs2)CCC/C1=C\c1cccs1	-124.6*
N#CCC(=O)Nc1ccc(C(=O)OCC(=O)c2ccc3c(c2)OCO3)cc1	-89.3*
CCOc1ccc(-c2ccc(SCC(=O)NC3CCCCC3)nn2)cc1	-68.9*
CC(=O)Nc1cccc(-c2csc(Nc3ccc(C)cn3)n2)c1	-65.9*
Cc1ccc(NC(=O)Nc2nnc(-c3ccccc3F)s2)cc1	-84.5*
CCNC(=S)N/N=C/c1sc(N2CCCCC2)nc1-c1cccs1	-102.2*
O=C(c1ccco1)N1N=C(c2ccc3nccnc3c2)CC1c1ccccc1 (stereo unspecified)	-67.4*
C/C(=N\NC(=O)c1cc(-c2cccs2)nc2ccccc12)c1ccccn1	79.3
Cc1ccc(Cc2nc(-c3ccccn3)no2)cc1	-94.6*
CC(C)CNC(=O)c1cc(-c2ccc3c(c2)OCO3)on1	-100.2*
CCOC(=O)c1cc2cc3ccccc3cc2[nH]1	-299.7*
O=C(NC(=S)NCC1CCCO1)c1ccc(Br)o1 (stereo unspecified)	-108.4*
Nc1nn2cc(-c3ccccc3)nc2c2ccccc12	-112.3*
CC(Cc1ccco1)NC(=O)c1ccc(C(F)(F)F)cc1 (stereo unspecified)	-68.8*
Cc1ccc2oc(C(=O)NCCCN3CCOCC3)c(C)c2c1	-95.4*
CNc1nnc(-c2cc3cc(Cl)ccc3oc2=O)s1	-77.2*
Cc1cccc(C(=O)Nc2cccc(C(=O)N/N=C/c3ccc4c(c3)OCO4)c2)c1	-109.2*
Cc1cccc(OCC(=O)Nc2cc(C)c(C)cc2O)c1	-112.1*
O=C(CSc1cccc[n+]1[O-])c1cc2ccccc2o1	-101.1*
O=C(/C=C/c1ccco1)Nc1nc(-c2ccccc2)cs1	-250.4*
C=CCN1N=C(/C=C/c2ccc(OC)cc2)CCC1=O	-84.3*
SMILES	aSyn 5UTR act
O=C(Nc1cc(C(F)(F)F)ccc1Cl)C(Sc1nnc(-c2cccs2)o1)c1ccccc1 (stereo unspecified)	-108.5*
O=C(Nc1ccc(Cl)cc1)Nc1ccc(-c2cnco2)cc1	-85.4*
COc1ccc(CCNc2ncnc3sc(C)cc23)cc1OC	77.4
Cc1ccccc1NCc1nc2ccccc2n1C	-126.0*
O=C(NCCc1ccccc1)c1ccc(Cl)nc1	-169.5*
CCCNC(=O)C1CC(=O)N(c2ccc(OCc3ccc(F)cc3)cc2)C1 (stereo unspecified)	-92.1*
Clc1ccc(-n2ncc3c(NCC4CCCO4)ncnc32)cc1 (stereo unspecified)	-89.0*
Cc1ccc(C(=O)NCC(=O)NC23CC4CC(CC(C4)C2)C3)cc1	-76.3*
Cc1nn(-c2nnc(NC3CCCCC3)nn2)c(C)c1Br	-164.8*
Cc1[nH]c2ccccc2c1C(=O)CSC(=S)N1CCCCC1	-159.4*
COc1ccccc1N=C(C)C1=C(O)CC(c2ccccc2)CC1=O (stereo unspecified)	121.7
CC1CCN(C(=S)Nc2ccc(SC(F)F)cc2)CC1	-142.6*
CCN(CC)S(=O)(=O)c1cccc(C(=O)Nc2cccc(C)c2)c1	-124.1*
Clc1ccc(OCc2cn3ccccc3n2)c2ncccc12	-158.1*
Nc1c(C(=O)Nc2ccc3c(c2)OCCO3)nnn1Cc1ccc(Br)cc1	-220.2*
COc1ccc(OCCSc2ncnc3nc[nH]c23)cc1	-81.2*
Nc1ncccc1OCc1ccc(Br)cc1	-158.8*
O=C(CSc1nnc(-c2cccnc2)o1)Nc1ccccn1	-146.6*
Cc1ccc2oc(C(=O)N3CCCCCC3)c(C)c2c1	-77.8*
CN(C)Cc1c(C(=O)N/N=C/c2ccccc2OCc2c(F)cccc2Cl)nnn1-c1nonc1N	-71.7*
COc1ccc(NC(=O)c2cc(C(C)C)on2)c(OC)c1	-244.5*
Cc1cccc(-n2cc(-c3ccccc3)[nH]c2=S)c1	-108.1*
Cc1ccc2c(CC(=O)Nc3sccc3C(N)=O)coc2c1	-183.1*
Cc1ccc(NC(=O)c2ccc(OCC3CCCO3)cc2)cc1 (stereo unspecified)	-122.8*
Cc1ccc(C(=O)N/N=C\c2ccc(-c3ccc(Cl)c(Cl)c3)o2)cn1	-65.7*
SMILES	aSyn 5UTR act
CCOC(=O)c1cnc2c(ccc3ccccc32)c1N	-125.5*
Clc1ccc(CSc2ccc(-c3ccco3)nn2)cc1	-164.6*
O=C(N/N=C/C(Br)=C\c1ccccc1)c1cccs1	-318.5*
O=C(CSc1cccs1)Nc1cccc2ccccc12	-112.4*
Cc1ccc(OCC(=O)Nc2ccc(F)cc2)c([N+](=O)[O-])n1	-166.7*
COc1cc2ccccc2cc1C(=O)Nc1ccc(Cl)cn1	-111.1*
COc1cc(C2c3cc4c(cc3C(OC3OC5COC(c6cccs6)OC5C(O)C3O)C3COC(=O)C23)OCO4)cc(OC)c1O (stereo unspecified)	81.7
COC(=O)N1CCc2c(sc(NC(=O)C3=COCCO3)c2C#N)C1	-125.6*
Cc1cc(C(=O)COC(=O)c2ccc[nH]c2=O)c(C)n1C1CC1	-99.1*
CCC[C@H](CN[C@@H](CNC)[C@H](C)CC)NCCc1cc(C(F)(F)F)cc(C(F)(F)F)c1	124.1
COCCCn1c(C(=O)N2CC(C)OC(C)C2)cc2c(=O)n3cccc(C)c3nc21 (stereo unspecified)	-71.4*
O=C(O)CCCN1C(=O)/C(=C\c2ccco2)SC1=S	-141.5*
CCN(CC)c1ccc(C(=O)Nn2cnc3ccccc3c2=O)cc1	-92.4*
CCC1=Nc2cc(C(=O)NCCCOC)ccc2Sc2ccccc21	73.5
Nc1ccccc1C(=O)Nc1cccc2ccccc12	-204.4*
CCOC(=O)c1ccc2c(c1)nc(-c1ccccn1)n2CC	-133.8*
FC(F)Sc1ccc(NC(=S)NCC2CCCCC2)cc1	-66.9*
Cc1ccc2c(C)c(C(=O)Nc3cccnc3)oc2c1	-201.3*
Cc1cc(C(=O)CSc2nc3ccccc3n2CCC#N)c(C)n1Cc1cccs1	-124.4*
CC(=O)c1c(CSc2ccccc2)oc2ccc(O)c(CN(C)C)c12	-62.7*
COC(=O)c1sccc1-c1ccc(C(=O)Nc2ccccc2)o1	-115.1*
Cc1cc(C(=O)COc2ccccc2C(N)=O)c(C)n1C1CC1	-76.2*
CCOC(=O)c1sc(NC(=O)Nc2ccc(Cl)cc2)cc1C	-135.1*
Cc1c(OCC(=O)OC(C)(C)C)ccc2c3c(c(=O)oc12)CCC3	-61.6*
O=c1cccccc1NN=C1CCCCC1	-68.8*
SMILES	aSyn 5UTR act
N#C/C(=C(\O)c1ccco1)c1ccccn1	-91.4*
Cc1ccc(N2CCN(C(=O)c3ccccc3NC(=O)c3ccccc3C(=O)O)CC2)cc1	-99.5*
C=CCOC(=O)c1[nH]c2c(c1C)C(=O)CC(c1ccco1)C2 (stereo unspecified)	69.2
C/C(=N/N=C(/C)c1cccs1)c1cccs1	-119.4*
CC(C)Oc1ccc(C(=O)Nc2nc3ccccc3[nH]2)cc1	81.5
c1ccc(CSc2nc3ccccc3[nH]2)cc1	-115.8*
CS(=O)(=O)N1CCN(c2ccc(NC(=O)c3cc4ccccc4o3)cc2)CC1	-115.8*
